PubChem BioAssay AID1159580 (chemical genetic matrix, 2015)
Where “and” joins values, the source holds several entries; their conditions need not be identical. Equal entries are not always repeated. In all, about 5,500 compounds went through this assay and about 2,000 (36%) were called active. Another 18% or so got no clear call; they are omitted. No stated cut-off is given here; in the data, active means normalized growth mostly below about 0.91 (no sharp cut-off); inconclusive means no clear call, values can overlap the other calls; inactive means mostly above about 0.92. Some of the results follow.

Assay: chemical genetic growth profiling, strain panel (AID 1159580);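 further: tested at 20 µM; growth read once vehicle control cultures reached saturation at 30 °C; 1 = growth at the plate median or of vehicle wells; lower values mean less growth of the strain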
Details: S. cerevisiae deletion strains, growth OD

Measured: normalized growth

C[C@@H]1CC[C@@]2(OC1)O[C@H]1CC3C4CC[C@H]5C[C@@H](O)CC[C@]5(C)C4CC[C@]3(C)[C@H]1[C@@H]2C (stereo not given in full)
inactive: locus YAL013W, strain DEP1, hits give low values 0.985 | locus YAL021C, strain ccr4, hits give low values 1.02 | locus YAL026C, strain drs2, hits give low values 1.01 | locus YAL030W, strain snc1, hits give low values 0.994 | locus YBL061C, strain skt5, hits give low values 1 | locus YBR009C, strain hhf1, hits give low values 0.99 | locus YBR021W, strain FUR4, hits give low values 1.11 | locus YBR023C, strain chs3, hits give low values 1 | locus YBR171W, strain sec66, hits give low values 0.994 | locus YBR229C, strain ROT2, hits give low values 0.988 | locus YBR231C, strain swc5, hits give low values 0.988 | locus YBR279W, strain paf1, hits give low values 0.996 | locus YCL011C, strain gbp2, hits give low values 0.994 | locus YCL016C, strain dcc1, hits give low values 0.998 | locus YCL029C, strain bik1, hits give low values 0.978 | locus YCL061C, strain MRC1, hits give low values 0.987 | locus YCL069W, strain vba3, hits give low values 1 | locus YCR088W, strain abp1, hits give low values 0.986 | locus YDL005C, strain med2, hits give low values 0.999 | locus YDL035C, strain GPR1, hits give low values 1.02 | locus YDL040C, strain nat1, hits give low values 0.998 | locus YDL074C, strain BRE1, hits give low values 1 | locus YDL101C, strain DUN1, hits give low values 0.983 | locus YDL134C, strain PPH21, hits give low values 0.972 | locus YDL185W, strain tfp1, hits give low values 0.954 | locus YDL192W, strain arf1, hits give low values 0.978 | locus YDR001C, strain nth1, hits give low values 0.997 | locus YDR069C, strain doa4, hits give low values 0.993 | locus YDR101C, strain arx1, hits give low values 1.01 | locus YDR137W, strain rgp1, hits give low values 1 | locus YDR159W, strain sac3, hits give low values 1 | locus YDR162C, strain NBP2, hits give low values 0.994 | locus YDR195W, strain ref2 0.989 | locus YDR297W, strain sur2, hits give low values 0.988 | locus YDR318W, strain mcm21, hits give low values 0.977 | locus YDR334W, strain swr1, hits give low values 0.993 | locus YDR335W, strain msn5, hits give low values 0.996 | locus YDR388W, hits give low values 0.981 | locus YDR392W, strain spt3, hits give low values 0.981 | locus YDR502C, strain sam2, hits give low values 0.992 | locus YEL003W, strain gim4, hits give low values 0.994 | locus YEL037C, strain rad23, hits give low values 0.989 | locus YEL061C, strain CIN8 (second series), hits give low values 0.992 | locus YER015W, strain faa2, hits give low values 0.996 | locus YER016W, strain bim1, hits give low values 0.998 | locus YER110C, hits give low values 0.969 | locus YER111C, strain swi4, hits give low values 0.994 | locus YER155C, strain BEM2 (second series), hits give low values 0.977 | locus YER155C, strain BEM2, hits give low values 0.999 | locus YER167W, strain BCK2, hits give low values 0.997 | locus YFR010W, strain ubp6, hits give low values 1 | locus YGL078C, strain dbp3, hits give low values 0.956 | locus YGL086W, strain mad1, hits give low values 0.993 | locus YGL167C, strain pmr1, hits give low values 0.999 | locus YGL173C, strain kem1, hits give low values 0.998 | locus YGL227W, strain vid30, hits give low values 0.987 | locus YGL240W, strain doc1, hits give low values 1.01 | locus YGL248W, strain PDE1, hits give low values 0.988 | locus YGL253W, strain hxk2, hits give low values 1 | locus YGR135W, strain pre9, hits give low values 0.941 | locus YGR252W, strain gcn5, hits give low values 1 | locus YHR013C, strain ard1, hits give low values 0.988 | locus YHR027C, strain rpn1, hits give low values 0.992 | locus YHR030C, strain SLT2, hits give low values 0.985 and 1 | locus YHR079C, strain IRE1 (second series), hits give low values 0.987 | locus YHR079C, strain IRE1, hits give low values 0.993 | locus YHR094C, strain hxt1, hits give low values 0.97 | locus YHR129C, strain ARP1, hits give low values 0.991 | locus YHR142W, strain chs7, hits give low values 1.03 | locus YHR200W, strain rpn10, hits give low values 0.997 | locus YIL066C, strain RNR3, hits give low values 1 | locus YIL073C, strain SPO22, hits give low values 0.892 | locus YIL125W, strain kgd1, hits give low values 0.979 | locus YIR030C, strain dcg1, hits give low values 0.977 | locus YJL092W, strain hpr5, hits give low values 0.99 | locus YJL095W, strain BCK1 (second series), hits give low values 0.989 | locus YJL095W, strain BCK1, hits give low values 0.979 and 0.99 | locus YJL115W, strain asf1, hits give low values 0.976 | locus YJL129C, strain trk1, hits give low values 0.977 | locus YJL134W, strain LCB3, hits give low values 0.993 | locus YJL154C, strain vps35, hits give low values 0.99 | locus YJL164C, strain tpk1, hits give low values 0.996 | locus YJL166W, strain qcr8, hits give low values 0.989 | locus YJL168C, strain set2, hits give low values 0.977 | locus YJL187C, strain SWE1 (second series), hits give low values 0.977
